Measurements from PubChem BioAssay.
Results filed as inconclusive are left out. The source made the active and inactive calls. Unless noted, no cut-off is given here; in the data, nearly all actives have AC50 up to about 27 µM.

Tests used:
[1] = EMT-state selective cytotoxicity in co-culture – imaging, PC-3E GFP, TEM4-18 mCherry, primary screen (AID 1345086;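 active = compounds killing one labelled cell type while sparing the other, by normalised counts and ratio limits, not self-fluorescent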;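 for all read-outs here: cells exposed to compound for 72 h before imaging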;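 for red/green cell ratio (normalised): normalised mesenchymal count divided by normalised epithelial count so high means epithelial killing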); details: PC-3E GFP / TEM4-18 mCherry co-culture, imaging cell counts, at 1 µM; for red/green cell ratio (normalised): actives lie on both sides, counts scaled to control wells, 1 = unselective
[2] = viability loss in pontine glioma line – cell-based, SU-DIPG-XIII, MIPE4.0, CellTiter-Glo, qHTS, dose response (AID 1347061; cut-off not given, nearly all actives have AC50 up to about 37 µM;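 note: cells exposed to compound for 48 hours before readout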); details: CellTiter-Glo ATP luminescence
[3] = viability loss in pontine glioma line – cell-based, JHH-DIPG-1, MIPE4.0, CellTiter-Glo, qHTS, dose response (AID 1347062); details: JHH-DIPG-1 viability, CellTiter-Glo ATP luminescence
[4] = viability loss in pontine glioma line – cell-based, SU-DIPG-IV, MIPE4.0, CellTiter-Glo, qHTS, dose response (AID 1347063; cut-off not given, nearly all actives have AC50 up to about 30 µM;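 note: compound exposure lasted 48 hours before the viability readout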); details: CellTiter-Glo ATP luminescence
[5] = viability loss in pontine glioma line – cell-based, SU-DIPG-XIII, MIPE5.0, CellTiter-Glo, qHTS, dose response (AID 1347064; cut-off not given, nearly all actives have AC50 up to about 23 µM); details: CellTiter-Glo ATP luminescence
[6] = viability loss in pontine glioma line – cell-based, SU-DIPG-XVII, MIPE5.0, CellTiter-Glo, qHTS, dose response (AID 1347060; cut-off not given, nearly all actives have AC50 up to about 26 µM); details: CellTiter-Glo ATP luminescence
[7] = measured here: epithelial PC-3E GFP cell survival
[8] = measured here: mesenchymal TEM4-18 mCherry cell survival

CC[N+](CC)(CC)CCOc1cccc(OCC[N+](CC)(CC)CC)c1OCC[N+](CC)(CC)CC
red/green cell ratio (normalised) [1]: 1.1 (inactive) | normalised cell number [1, 7]: 0.87 | normalised cell number [1, 8]: 0.96 | outcome [2]: inactive | outcome [3]: inactive | outcome [4]: inactive

Cn1c(=O)c2c(ncn2CC(O)CO)n(C)c1=O (stereo not given)
red/green cell ratio (normalised) [1]: 1.41 (inactive) | normalised cell number [1, 7]: 0.78 | normalised cell number [1, 8]: 1.1 | outcome [2]: inactive | outcome [3]: inactive | outcome [4]: inactive | outcome [5]: inactive

Cc1ccccc1N1C(=O)c2cc(S(N)(=O)=O)c(Cl)cc2NC1C (stereo not given)
red/green cell ratio (normalised) [1]: 1.25 (inactive) | normalised cell number [1, 7]: 1.15 | normalised cell number [1, 8]: 1.44 | outcome [2]: inactive | outcome [3]: inactive | outcome [4]: inactive

NCCCCCC(=O)O
red/green cell ratio (normalised) [1]: 0.92 (inactive) | normalised cell number [1, 7]: 1.31 | normalised cell number [1, 8]: 1.21 | outcome [2]: inactive | outcome [3]: inactive | outcome [4]: inactive | outcome [5]: inactive

COc1ccnc(CS(=O)c2nc3ccc(OC(F)F)cc3[nH]2)c1OC (stereo not given)
red/green cell ratio (normalised) [1]: 1.07 (inactive) | normalised cell number [1, 7]: 1.3 | normalised cell number [1, 8]: 1.4 | outcome [6]: inactive | outcome [3]: inactive | outcome [4]: inactive | outcome [5]: inactive

CCCCC(=O)O[C@]1(C(=O)CO)[C@@H](C)C[C@H]2[C@@H]3CCC4=CC(=O)C=C[C@]4(C)[C@@]3(F)[C@@H](O)C[C@@]21C
outcome [6]: inactive

CC1=C(C(=O)O)N2C(=O)[C@@H](NC(=O)[C@H](N)C3=CCC=CC3)[C@H]2SC1
outcome [3]: inactive
